Source: the supplement of paper PMC10849652
Targets with a hit are over-represented here; the source holds about 7,900 in all. About 0.6% of all pairs of compound and target were hits.

Assays:
Assay in all cases: log2 fold change, soluble protein after heating vs DMSO (PISA); higher = thermal stabilisation; K562 cells, 10 uM, 30 min; active = over 0.2 and 3.5 SD of the protein, either way, in both replicates (recomputed)
[1] = compound: C#Cc1cccc(Nc2ncnc3cc(OCCOC)c(OCCOC)cc23)c1 [erlotinib]
Procedure, shortened: (§1)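 Quantification of soluble protein used TMTpro 16plex LC-MS/MS, with channel sums equalised. Samples were the supernatant after 21,000xg for 90 min of pooled aliquots from K562 cells (2×10^6 cells/mL) treated with 10 μM compound for 30 min, heated for 3 min over 48°C-58°C, and extracted in PBS with 0.5% NP-40 at 4°C. Values, from duplicates, describe thermal stability against control samples on a log2 fold-change scale.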

[2] = compound: C/C(=N\NC(=O)C1=CC(=CC=C1)S(=O)(=O)N2CCOCC2)/C3=C(C=CC(=C3)Cl)O
Procedure, shortened: as §1

[3] = compound: C1=CC(=C(C=C1Cl)C2=NC3=NC=CN=C3C(=N2)NC4=CC=NC=C4)F
Procedure, shortened: as §1

[4] = compound: C1=CC(=CC=C1C2=NC3=C(N2)C=C(C=C3)C(=O)N)OC4=CC=C(C=C4)Cl
Procedure, shortened: as §1

[5] = compound: C1=CC2=C(C=CC(=C2)/C=C\3/C(=O)NC(=NCC4=CC=CS4)S3)N=C1
Procedure, shortened: as §1

[6] = compound: C1=CC2=NC=CN=C2C=C1/C=C/3\C(=O)NC(=O)S3
Procedure, shortened: as §1

[7] = compound: C1=CC=C(C=C1)C2=NC(=C(N2)C3=CC=NC=C3)C4=CC(=C(C=C4)Cl)O
Procedure, shortened: as §1

[8] = compound: C1=CC=C2C(=C1)C3=NNC4=CC=CC(=C43)C2=O
Procedure, shortened: as §1

[9] = compound: C1CCN(C1)C(=O)NC2=CC=CC(=C2)NC3=NC=C(C(=N3)NCCC4=CN=CN4)Br
Procedure, shortened: as §1

[10] = compound: C1CN(CCC1(CC2=CC=C(C=C2)Cl)N)C3=NC=NC4=C3C=CN4
Procedure, shortened: as §1

Measured: log2 fold change

CTU1 (UniProt Q7Z7A3)
inactive: [1] 0.05 | [2] -0.01 | [3] 0.079 | [4] 0.047 | [5] 0.079 | [6] 0.011 | [7] 0.04 | [8] 0.042 | [9] 0.032 | [10] 0.008

CTSZ (UniProt Q9UBR2)
inactive: [1] 0.053 | [2] -0.025 | [3] 0.027 | [4] -0.047 | [5] -0.013 | [6] 0.023 | [7] -0.017 | [8] 0.073 | [9] 0.057 | [10] 0.09

EDC4 (UniProt Q6P2E9)
inactive: [1] -0.045 | [2] 0.1 | [3] -0.058 | [4] 0.017 | [5] -0.177 | [6] -0.069 | [7] -0.035 | [8] -0.151 | [9] -0.023 | [10] -0.041

FAM118B (UniProt Q9BPY3)
inactive: [1] 0.164 | [2] 0.098 | [3] 0.195 | [4] -0.084 | [5] 0.123 | [6] 0 | [7] 0.044 | [8] -0.021 | [9] -0.045 | [10] -0.023

CTSC (UniProt P53634)
Chain of UniProt P53634 (P53634 whole entry, looked up): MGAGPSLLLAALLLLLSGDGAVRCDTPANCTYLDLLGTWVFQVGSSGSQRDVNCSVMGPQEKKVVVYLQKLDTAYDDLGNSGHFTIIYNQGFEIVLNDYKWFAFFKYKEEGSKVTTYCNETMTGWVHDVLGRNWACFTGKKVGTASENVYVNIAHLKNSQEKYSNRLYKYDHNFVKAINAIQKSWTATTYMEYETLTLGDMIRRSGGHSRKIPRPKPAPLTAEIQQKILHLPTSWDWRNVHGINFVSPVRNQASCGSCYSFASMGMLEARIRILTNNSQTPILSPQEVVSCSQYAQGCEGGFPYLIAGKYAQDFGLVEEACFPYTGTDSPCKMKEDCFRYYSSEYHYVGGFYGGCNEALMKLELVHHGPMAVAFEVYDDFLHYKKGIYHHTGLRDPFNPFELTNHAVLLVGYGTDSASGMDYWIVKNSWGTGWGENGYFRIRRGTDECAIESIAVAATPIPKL
inactive: [1] -0.002 | [2] 0.016 | [3] 0.022 | [4] -0.031 | [5] 0.014 | [6] 0.004 | [7] 0.028 | [8] 0.009 | [9] -0.02 | [10] 0.138

FAM3A (UniProt P98173)
Chain of UniProt P98173 (P98173 whole entry, looked up): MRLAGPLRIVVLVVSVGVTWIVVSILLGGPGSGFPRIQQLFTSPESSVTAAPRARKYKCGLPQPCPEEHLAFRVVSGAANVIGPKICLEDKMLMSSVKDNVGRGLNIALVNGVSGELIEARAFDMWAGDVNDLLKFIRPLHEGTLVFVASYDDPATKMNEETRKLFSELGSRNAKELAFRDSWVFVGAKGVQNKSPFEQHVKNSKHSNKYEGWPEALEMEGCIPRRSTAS
inactive: [1] -0.064 | [2] 0.118 | [3] -0.067 | [4] 0.029 | [5] 0.059 | [6] 0.082 | [7] 0.083 | [8] -0.05 | [9] -0.044 | [10] 0.059

CYBA (UniProt P13498)
Chain of UniProt P13498 (P13498 whole entry, looked up): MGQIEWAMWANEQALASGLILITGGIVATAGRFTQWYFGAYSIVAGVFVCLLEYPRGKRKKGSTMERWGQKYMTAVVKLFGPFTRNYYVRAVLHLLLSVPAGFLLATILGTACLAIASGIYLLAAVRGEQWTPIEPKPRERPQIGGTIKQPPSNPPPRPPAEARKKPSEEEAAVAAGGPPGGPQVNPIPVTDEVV
inactive: [1] -0.075 | [2] 0.096 | [3] -0.005 | [4] 0.025 | [5] 0.042 | [6] 0.032 | [7] 0.03 | [8] -0.072 | [9] -0.012 | [10] -0.005

EDEM2 (UniProt Q9BV94)
inactive: [1] -0.025 | [2] 0.023 | [3] -0.009 | [4] 0.09 | [5] 0.132 | [6] -0.318 | [7] 0.012 | [8] 0.081 | [9] -0.018 | [10] 0.05

DHFR (UniProt P00374)
inactive: [1] 0.156 | [2] 0 | [3] -0.176 | [4] -0.144 | [5] 0.03 | [6] 0.043 | [7] 0.055 | [8] 0.049 | [9] -0.047 | [10] -0.015

FAM114A2 (UniProt Q9NRY5)
inactive: [1] -0.001 | [2] 0.051 | [3] 0.055 | [4] -0.002 | [5] 0.008 | [6] 0.067 | [7] -0.018 | [8] -0.04 | [9] -0.002 | [10] -0.021

CTSA (UniProt P10619)
inactive: [1] -0.058 | [2] -0.065 | [3] 0.001 | [4] -0.004 | [5] -0.053 | [6] 0.018 | [7] 0.04 | [8] 0.003 | [9] 0.021 | [10] 0.051

EXOC1 (UniProt Q9NV70)
Chain of UniProt Q9NV70 (Q9NV70 whole entry, looked up): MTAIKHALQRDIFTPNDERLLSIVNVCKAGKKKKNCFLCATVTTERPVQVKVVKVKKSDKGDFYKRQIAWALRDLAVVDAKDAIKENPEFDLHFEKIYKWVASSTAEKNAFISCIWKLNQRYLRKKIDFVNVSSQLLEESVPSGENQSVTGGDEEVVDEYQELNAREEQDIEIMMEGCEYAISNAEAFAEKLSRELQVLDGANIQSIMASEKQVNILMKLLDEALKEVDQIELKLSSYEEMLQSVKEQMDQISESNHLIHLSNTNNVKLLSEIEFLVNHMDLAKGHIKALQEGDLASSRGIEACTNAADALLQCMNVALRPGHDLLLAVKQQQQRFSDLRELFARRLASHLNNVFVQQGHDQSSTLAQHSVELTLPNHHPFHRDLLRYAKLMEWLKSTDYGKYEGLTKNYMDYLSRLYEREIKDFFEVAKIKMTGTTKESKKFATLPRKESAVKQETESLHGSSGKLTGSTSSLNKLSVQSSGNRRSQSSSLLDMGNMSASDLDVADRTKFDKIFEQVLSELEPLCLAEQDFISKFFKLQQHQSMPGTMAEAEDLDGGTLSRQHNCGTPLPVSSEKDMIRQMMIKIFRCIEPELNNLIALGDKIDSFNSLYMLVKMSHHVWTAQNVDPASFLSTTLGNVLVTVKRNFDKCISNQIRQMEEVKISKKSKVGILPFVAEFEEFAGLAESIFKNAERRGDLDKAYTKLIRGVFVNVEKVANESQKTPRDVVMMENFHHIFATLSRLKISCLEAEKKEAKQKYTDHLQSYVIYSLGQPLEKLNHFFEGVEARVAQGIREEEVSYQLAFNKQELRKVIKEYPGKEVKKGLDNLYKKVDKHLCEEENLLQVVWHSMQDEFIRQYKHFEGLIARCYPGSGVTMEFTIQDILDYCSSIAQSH
inactive: [1] 0.057 | [2] 0.163 | [3] -0.104 | [4] -0.05 | [5] 0.17 | [6] 0.013 | [7] 0.051 | [8] 0.054 | [9] -0.044 | [10] -0.073

ECPAS (UniProt Q5VYK3)
inactive: [1] 0.058 | [2] 0.087 | [3] 0.001 | [4] -0.06 | [5] 0.042 | [6] 0.009 | [7] 0.048 | [8] -0.01 | [9] -0.028 | [10] -0.018

DHX40 (UniProt Q8IX18)
Chain of UniProt Q8IX18 (Q8IX18 whole entry, looked up): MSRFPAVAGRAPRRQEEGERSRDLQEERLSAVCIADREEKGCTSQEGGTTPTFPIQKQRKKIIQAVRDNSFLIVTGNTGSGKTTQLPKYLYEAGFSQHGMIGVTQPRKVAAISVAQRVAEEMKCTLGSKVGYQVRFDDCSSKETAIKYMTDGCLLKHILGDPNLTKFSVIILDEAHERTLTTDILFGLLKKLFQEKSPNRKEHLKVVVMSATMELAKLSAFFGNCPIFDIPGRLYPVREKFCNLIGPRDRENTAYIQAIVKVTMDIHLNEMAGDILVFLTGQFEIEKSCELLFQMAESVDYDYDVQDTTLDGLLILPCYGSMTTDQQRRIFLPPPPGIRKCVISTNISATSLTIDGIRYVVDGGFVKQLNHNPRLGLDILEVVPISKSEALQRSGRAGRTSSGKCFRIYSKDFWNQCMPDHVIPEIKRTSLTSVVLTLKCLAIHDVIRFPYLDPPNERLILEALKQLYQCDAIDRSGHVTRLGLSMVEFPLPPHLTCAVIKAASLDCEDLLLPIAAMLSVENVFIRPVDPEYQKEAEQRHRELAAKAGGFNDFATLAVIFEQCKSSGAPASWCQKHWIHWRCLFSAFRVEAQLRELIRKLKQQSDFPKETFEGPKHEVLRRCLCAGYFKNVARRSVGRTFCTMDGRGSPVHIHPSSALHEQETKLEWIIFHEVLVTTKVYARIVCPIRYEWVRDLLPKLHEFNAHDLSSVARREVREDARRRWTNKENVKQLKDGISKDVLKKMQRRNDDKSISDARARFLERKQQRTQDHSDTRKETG
inactive: [1] 0.019 | [2] 0.05 | [3] -0.008 | [4] 0.071 | [5] 0.044 | [6] 0.092 | [7] -0.046 | [8] -0.034 | [9] -0.071 | [10] -0.038

DYNC1LI2 (UniProt O43237)
Chain of UniProt O43237 (O43237 whole entry, looked up): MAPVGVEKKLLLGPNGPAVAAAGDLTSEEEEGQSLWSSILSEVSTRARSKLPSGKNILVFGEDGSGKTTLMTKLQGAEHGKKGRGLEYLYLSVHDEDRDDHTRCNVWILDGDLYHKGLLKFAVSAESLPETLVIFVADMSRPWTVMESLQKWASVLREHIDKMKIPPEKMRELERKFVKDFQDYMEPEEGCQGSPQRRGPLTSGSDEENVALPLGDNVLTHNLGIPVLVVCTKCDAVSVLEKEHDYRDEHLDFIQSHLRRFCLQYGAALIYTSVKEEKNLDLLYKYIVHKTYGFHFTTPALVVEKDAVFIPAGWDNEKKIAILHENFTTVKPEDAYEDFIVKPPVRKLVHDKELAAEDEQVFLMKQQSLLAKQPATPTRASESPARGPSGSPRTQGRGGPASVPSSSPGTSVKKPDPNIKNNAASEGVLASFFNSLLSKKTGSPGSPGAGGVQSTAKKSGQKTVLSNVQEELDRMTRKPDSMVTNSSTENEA
inactive: [1] 0.035 | [2] -0.147 | [3] -0.257 | [4] -0.012 | [5] -0.04 | [6] -0.073 | [7] -0.061 | [8] 0.049 | [9] 0.035 | [10] -0.052

DTWD1 (UniProt Q8N5C7)
inactive: [1] 0.072 | [2] 0.007 | [3] 0.002 | [4] -0.122 | [5] 0.018 | [6] 0.017 | [7] -0.039 | [8] 0.023 | [9] 0.016 | [10] 0.044

EBNA1BP2 (UniProt Q99848)
Chain of UniProt Q99848 (Q99848 whole entry, looked up): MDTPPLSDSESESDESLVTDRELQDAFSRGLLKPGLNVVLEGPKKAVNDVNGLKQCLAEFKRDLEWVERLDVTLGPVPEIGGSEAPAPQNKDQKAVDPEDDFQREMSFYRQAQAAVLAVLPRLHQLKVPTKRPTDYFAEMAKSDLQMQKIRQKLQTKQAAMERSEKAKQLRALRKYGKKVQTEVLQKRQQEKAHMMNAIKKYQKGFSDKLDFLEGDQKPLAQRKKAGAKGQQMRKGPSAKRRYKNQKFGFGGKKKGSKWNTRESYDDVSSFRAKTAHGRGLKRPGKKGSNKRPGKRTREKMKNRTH
inactive: [1] -0.041 | [2] -0.149 | [3] -0.466 | [4] 0.034 | [5] 0.042 | [6] 0.052 | [7] -0.047 | [8] -0.134 | [9] 0.048 | [10] -0.414

CUX1 isoform 3 (UniProt P39880)
inactive: [1] 0.013 | [2] 0 | [3] 0.034 | [4] -0.015 | [5] -0.008 | [6] 0.11 | [7] -0.074 | [8] 0.01 | [9] -0.003 | [10] 0.092

DMAC1 (UniProt Q96GE9)
Chain of UniProt Q96GE9 (Q96GE9 whole entry, looked up): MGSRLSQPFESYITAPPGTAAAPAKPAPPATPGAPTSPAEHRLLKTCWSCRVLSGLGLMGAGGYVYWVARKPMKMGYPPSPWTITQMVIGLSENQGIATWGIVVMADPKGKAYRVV
inactive: [1] 0.041 | [2] 0.076 | [3] 0.128 | [4] -0.002 | [5] 0.059 | [6] -0.004 | [7] -0.04 | [8] -0.021 | [9] 0.008 | [10] 0.072

DIAPH1 (UniProt O60610)
inactive: [1] 0.072 | [2] 0.058 | [3] -0.109 | [4] -0.037 | [5] 0.031 | [6] 0.04 | [7] 0.067 | [8] 0.006 | [9] -0.072 | [10] -0.235

DNAJC19 (UniProt Q96DA6)
Chain of UniProt Q96DA6 (Q96DA6 whole entry, looked up): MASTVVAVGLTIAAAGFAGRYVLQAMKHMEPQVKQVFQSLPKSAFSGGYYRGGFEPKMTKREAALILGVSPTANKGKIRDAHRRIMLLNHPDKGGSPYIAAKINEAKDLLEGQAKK
inactive: [1] -0.009 | [2] 0.014 | [3] 0.055 | [4] 0.001 | [5] -0.005 | [6] 0.04 | [7] 0.052 | [8] -0.022 | [9] -0.012 | [10] 0.016

FAM50A (UniProt Q14320)
inactive: [1] 0.015 | [2] 0.051 | [3] 0.054 | [4] -0.017 | [5] -0.009 | [6] 0.062 | [7] -0.019 | [8] -0.001 | [9] -0.026 | [10] -0.065

CUTA isoform 2 (UniProt O60888)
Chain of UniProt O60888 (O60888 whole entry, looked up): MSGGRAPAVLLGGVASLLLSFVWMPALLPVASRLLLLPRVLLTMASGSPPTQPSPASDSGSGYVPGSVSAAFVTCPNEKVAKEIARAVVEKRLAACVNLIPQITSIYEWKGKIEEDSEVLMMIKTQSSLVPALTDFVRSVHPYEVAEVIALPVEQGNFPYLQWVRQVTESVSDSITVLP
inactive: [1] -0.01 | [2] -0.066 | [3] 0 | [4] 0.033 | [5] 0 | [6] 0.003 | [7] 0.091 | [8] -0.054 | [9] -0.1 | [10] -0.105

CUEDC2 (UniProt Q9H467)
Chain of UniProt Q9H467 (Q9H467 whole entry, looked up): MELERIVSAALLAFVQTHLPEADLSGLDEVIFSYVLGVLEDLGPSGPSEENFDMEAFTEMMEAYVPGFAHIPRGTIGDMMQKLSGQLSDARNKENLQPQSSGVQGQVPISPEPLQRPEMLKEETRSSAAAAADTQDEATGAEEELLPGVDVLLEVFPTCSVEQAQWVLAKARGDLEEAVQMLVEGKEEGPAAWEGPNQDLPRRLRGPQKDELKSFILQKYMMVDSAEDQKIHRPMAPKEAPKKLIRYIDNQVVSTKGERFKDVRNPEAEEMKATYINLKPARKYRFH
inactive: [1] 0.016 | [2] -0.023 | [3] 0.047 | [4] 0.023 | [5] -0.021 | [6] 0.117 | [7] -0.074 | [8] 0.008 | [9] -0.071 | [10] -0.006

F5 (UniProt P12259)
inactive: [1] -0.122 | [2] 0 | [3] -0.002 | [4] 0.061 | [5] -0.096 | [6] -0.054 | [7] -0.018 | [8] -0.064 | [9] 0 | [10] 0.052

DYRK1A isoform 2 (UniProt Q13627)
inactive: [1] 0.034 | [2] 0.039 | [3] -0.058 | [4] 0.019 | [5] -0.095 | [6] -0.173 | [7] -0.027 | [8] -0.064 | [9] -0.093 | [10] -0.067

DPP8 (UniProt Q6V1X1)
inactive: [1] 0.093 | [2] 0.088 | [3] 0.067 | [4] 0 | [5] 0.134 | [6] 0.018 | [7] -0.067 | [8] -0.011 | [9] -0.003 | [10] 0.008

ETNK1 (UniProt Q9HBU6)
Chain of UniProt Q9HBU6 (Q9HBU6 whole entry, looked up): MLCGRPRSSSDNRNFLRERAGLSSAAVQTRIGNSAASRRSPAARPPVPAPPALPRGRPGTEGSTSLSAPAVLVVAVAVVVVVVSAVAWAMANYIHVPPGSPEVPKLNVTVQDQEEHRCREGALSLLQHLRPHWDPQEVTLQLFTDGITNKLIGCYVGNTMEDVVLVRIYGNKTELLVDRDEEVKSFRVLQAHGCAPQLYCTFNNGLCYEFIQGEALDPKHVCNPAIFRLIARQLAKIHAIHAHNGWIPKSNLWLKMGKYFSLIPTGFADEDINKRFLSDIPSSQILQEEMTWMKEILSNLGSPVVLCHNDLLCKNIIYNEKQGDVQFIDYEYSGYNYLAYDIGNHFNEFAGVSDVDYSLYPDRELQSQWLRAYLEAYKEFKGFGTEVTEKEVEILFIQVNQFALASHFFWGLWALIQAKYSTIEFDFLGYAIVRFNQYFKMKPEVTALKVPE
inactive: [1] 0.004 | [2] 0.128 | [3] 0.244 | [4] -0.001 | [5] -0.126 | [6] 0.035 | [7] 0.037 | [8] 0.028 | [9] -0.033 | [10] -0.119

EHBP1L1 (UniProt Q8N3D4)
inactive: [1] -0.005 | [2] 0.088 | [3] 0.06 | [4] -0.005 | [5] 0.057 | [6] 0.026 | [7] -0.013 | [8] -0.03 | [9] -0.1 | [10] -0.116

EIF3J (UniProt O75822)
Chain of UniProt O75822 (O75822 whole entry, looked up): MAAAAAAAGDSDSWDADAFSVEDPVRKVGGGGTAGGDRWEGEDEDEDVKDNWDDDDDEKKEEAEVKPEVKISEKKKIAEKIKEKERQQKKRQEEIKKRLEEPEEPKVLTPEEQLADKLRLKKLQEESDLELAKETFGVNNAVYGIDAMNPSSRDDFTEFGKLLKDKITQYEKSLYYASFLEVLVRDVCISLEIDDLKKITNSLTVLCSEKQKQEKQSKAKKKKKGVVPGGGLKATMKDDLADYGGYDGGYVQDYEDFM
inactive: [1] 0.056 | [2] -0.004 | [3] 0.068 | [4] -0.033 | [5] 0.012 | [6] 0.048 | [7] 0.101 | [8] 0.021 | [9] 0.009 | [10] -0.01
